Screening results (PubChem)
Sfp PPTase inh – Sfp phosphopantetheinyl transferase inhibition | Q9F4F7 | Potency, µM, for the others: largest response in the series, negative = inhibition, actives largely listed as inhibitors | AID 1490 | Biochemical Sfp PPTase activity, qHTS | 310,000 tested, 3.5% active;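 note: the enzyme is Sfp with the accession as filed and its product quenches rhodamine fluorescence; 0% = enzyme reaction without inhibitor and -100% = no enzyme wells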
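Compounds were incubated with enzyme (final 15 nM) for 15 min at room temperature before substrate addition started the reaction. Fluorescence at 525 nm excitation, 598 nm emission was recorded immediately and after 30 minutes.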
PLK1 PBD inh – inhibitors of human PLK1 polo-box domain binding | P53350 | Plk1 PBD binding of FITC phosphopeptide, fluorescence polarization | Potency, µM, without a hit: max response, negative = inhibition, most hits filed as inhibitors | 360,000 tested, 2.8% active; note: series mostly up to about 57 µM; nearly all actives have a fitted effect of over 65% in size
VDR inh – vitamin D3 receptor (human) inhibition | P11473 | VDR-SRC2-3 peptide fluorescence polarization, 2 h | Potency, µM, for inactives: max response, negative = inhibition, most hits filed as inhibitors | 400,000 tested, 0.93% active
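After 23 nl compound addition and a short centrifugation, plates sat for 2 hours at ambient temperature; polarization of fluorescence then indicated loss of VDR binding to peptide SRC2-3.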
ALOX12 inh – blocks human arachidonate 12S-lipoxygenase. 580,000 tested, 1.1% active. purified 12hLO, xylenol orange hydroperoxide absorbance. Potency, µM (doses to about 108 µM), for inactives: at the highest dose activity change, negative = inhibition, hits mostly inhibitors. P18054
Target sequence (P18054 whole entry, looked up): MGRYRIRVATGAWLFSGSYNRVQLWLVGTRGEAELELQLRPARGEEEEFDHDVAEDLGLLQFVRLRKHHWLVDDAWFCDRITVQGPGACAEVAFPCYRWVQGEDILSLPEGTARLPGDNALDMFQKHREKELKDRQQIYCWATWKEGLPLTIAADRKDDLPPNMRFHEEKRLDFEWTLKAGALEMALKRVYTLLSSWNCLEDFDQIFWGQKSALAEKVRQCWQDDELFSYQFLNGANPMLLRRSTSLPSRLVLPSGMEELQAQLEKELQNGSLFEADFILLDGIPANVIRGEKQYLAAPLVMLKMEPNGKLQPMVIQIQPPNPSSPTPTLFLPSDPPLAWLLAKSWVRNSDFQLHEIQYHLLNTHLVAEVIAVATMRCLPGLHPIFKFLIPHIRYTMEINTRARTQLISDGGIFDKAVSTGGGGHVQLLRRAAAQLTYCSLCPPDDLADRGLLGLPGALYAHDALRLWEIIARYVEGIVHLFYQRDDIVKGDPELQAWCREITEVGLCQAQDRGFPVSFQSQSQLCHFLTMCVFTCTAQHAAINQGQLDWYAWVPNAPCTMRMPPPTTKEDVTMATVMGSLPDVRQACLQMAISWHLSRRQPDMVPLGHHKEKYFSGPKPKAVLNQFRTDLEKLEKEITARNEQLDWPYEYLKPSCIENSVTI
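Purified human 12hLO at 150 nM in 25 mM Hepes, 0.01% Triton X-100, pH 7.0, preincubated 15 min at room temperature with compound. Reaction started with 40 uM arachidonic acid, 30 min at room temperature. Hydroperoxide measured by Fe-xylenol orange, 573/405 nm absorbance ratio.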
An asterisk follows results filed as active; ? = inconclusive; · = no result shown; [ ] = dose if it differs, or a comment. The list is not random: actives were taken first. Their share in the collection is about 4.2%. Calls come from the whole dose curve; as a rule, active = well fitted curve in the direction sought with a large enough effect; inconclusive = small, poorly fitted or top-dose-only effect, or another doubt; inactive = no such curve, though single readings can be large; an effect the other way counts as inactive or inconclusive. Unless noted, % is set by controls: 0 for no effect and ±100 for the full control effect; potency is the fitted concentration of half-maximal effect.

SMILES | Sfp PPTase inh | PLK1 PBD inh | VDR inh | ALOX12 inh
Cc1ccccc1CN1CCNCC1 | 0.5% | -0.2% | 29.4% | ?
Cn1nc(-c2ccccc2)cc1[C@H]1CN2CC[C@H]1C[C@@H]2CNC(=O)NCc1ccccc1 | · | · | · | -6.5%[176 µM]
COc1cccc2c1NC1(C)c3cc4c(cc3-n3nncc3CN1C2=O)OCO4 (configuration not stated) | · | · | · | -0.8%
O=c1c2ccccc2[nH]c(=S)n1-c1ccc2c(c1)OCCO2 | 14.7% | -3.3% | -1.4% | -2.0%
COc1ncccc1C(=O)NCC(CC(=O)O)c1ccccc1 (configuration not stated) | 9.4% | -9.4% | -1.3% | -25.9%
C=CCC1([C@@H](C)CCC)C(=O)NC(=O)NC1=O | · | -23.2% | -9.0% | -0.2%
S=C1Nc2ccccc2Sc2ccccc21 | ? | 26.7µM* | -14.8% | ?
O=c1[nH]c(=O)n(Cc2ccco2)c(O)c1C=NC1CCN(Cc2ccccc2)CC1 | 9.7% | -0.1% | -16.3% | -25.6%
C[C@H]1CC[C@H]2NCCN[C@H]2C1 | 100µM* | -23.8% | 3.1% | 0.0%
CCC(=O)OC1CCC2C3CCC4CC(=O)C=CC4(C)C3CCC12C (configuration not stated) | · | -6.0% | 50.1µM* | -1.2%
O=C(CCNC(=O)N1C[C@H]2C[C@@H](C1)c1cccc(=O)n1C2)Nc1ccc(F)cc1 | 9.2% | 0.0% | -4.2% | 21.6%
COc1cc2[nH]c(C(=O)N3CCC4(CC3)OCCO4)cc2c(OC)c1OC | 3.0% | -13.8% | 15.9% | -5.9%
Nc1ccc2c3c(cccc13)-c1ccccc1-2 | · | 9.47µM* | -15.2% | -29.6%
CCN(CC)CCN1C(=O)CN=C(c2ccccc2F)c2cc(Cl)ccc21 | 3.0% | · | ? | ·
COCC(=O)NC[C@H]1C[C@@H]2CCN1C[C@@H]2c1cc(-c2ccccc2Br)nc(C)n1 | · | · | · | 49.8%
Cc1ccc(C(=O)N2[C@H]3CC[C@@H]2c2cnc(-c4ccc(F)cc4)nc2C3)cn1 | · | · | · | 39.8µM*
[Cl][In]([Cl])[Cl] | 44.7µM* | · | 19.8% | ?
Cn1c(O)c(/C=N/Nc2ccccc2)c(=O)n(C)c1=O | 56.2µM* | -16.5% | -21.2% | ?
CC(=O)C1CCOC1=O (configuration not stated) | · | · | · | -7.1%[22.9 µM]
O=C1Nc2ccccc2C12CN(Cc1cccnc1)C2 | · | · | · | -1.5%[12.5 µM]
CCOC(=O)c1c(C=O)c2ccccc2n1Cc1ccccc1 | -7.6% | -1.7% | 4.3% | 0.0%
CC(C)NC(=O)[C@H]1CN2CC[C@H]1C[C@@H]2Cn1cc(-c2ccccn2)nn1 | · | · | · | 11.4%[176 µM]
CCCCCCCSc1cc(OC)c(CCN(C)C)cc1OC | 14.1µM* | -6.2% | -4.2% | ?
Cc1ccc(-c2cc(-c3ccc(C)cc3)[n+](-c3ccc(C(=O)O)cc3)c(-c3ccc(C)cc3)c2)cc1 | · | -22.2% | -8.5% | -27.1%
OCCOc1ccccc1 | 25.2% | -1.3% | -19.3% | 3.2%
SMILES | Sfp PPTase inh | PLK1 PBD inh | VDR inh | ALOX12 inh
O=C1NC(=O)N(c2ccccc2F)C(=O)/C1=C/c1ccc(Oc2ccc([N+](=O)[O-])cn2)cc1 | 50.1µM* | 5.97µM* | 79.4µM* | ?
c1cc2ccc3cccc4ccc(c1)c2c34 | · | · | · | -8.3%[57.4 µM]
COC(=O)C(O)(c1ccc(N(C)C(=O)c2cccs2)cc1)C(F)(F)F (configuration not stated) | -8.4% | 23.8µM* | 50.1µM* | -10.4%
Cc1ccccc1CN1CCN(c2ccc(Cl)cc2)CC1 | 50.1µM* | 3.3% | -13.3% | -20.5%
COc1ccccc1C1C([N+](=O)[O-])=C(N)Oc2c1c(=O)oc1ccccc21 (configuration not stated) | -20.0% | 2.6% | 0.1% | 104.2%
C=C(C)C(Cc1c(OC)ccc(C(=O)/C=C/c2ccc(O)cc2)c1O)OO (configuration not stated) | · | -2.0% | -24.5% | 20µM*
CN(C)c1ncc(/C=C2/C(=O)NC(=S)N(C3CCCCC3)C2=O)cn1 | 44.7µM* | · | · | ·
Cc1nnc2n1-c1ccc(Cl)cc1C(c1ccccc1Cl)=NC2 | -3.0% | · | -0.7% | ·
CCN(CCO)CCn1c(Cc2ccccc2)nc2c1c(=O)n(C)c(=O)n2C | · | · | · | -10.4%[22.9 µM]
O=C(O)c1ccc(-c2ccc3cc(C45CC6CC(CC(C6)C4)C5)c(O)cc3c2)cc1 | ? | · | 56.2µM* | ?
Cc1ccccc1CN1CCN(Cc2cccc(F)c2)CC1 | · | · | · | 0.112µM*
CCCCN1C(=O)NC(=O)/C(=C/c2cnc(SC)nc2)C1=O | 25.1µM* | 8.44µM* | 25.1µM* | 72.7%
CC(C)CCON=O | -6.5% | · | -13.7% | ·
COCCN1C(=O)/C(=C/c2c(OC)cc(OC)cc2OC)C(=O)N(c2ccccc2)C1=O | 20.5% | ? | -11.0% | -10.8%
